Screening data (PubChem)
The entries come from a sample that favours hits as a whole.
Pf apPOL inh: Pf-apPOL DNA polymerase inhibition; inhibition, % at 10 µM; Recombinant Pf-apPOL, molecular beacon fluorescence, 1.5 h; actives 0.25% (n = 210,000); AID 1794808
mHTT CaM bind: disrupts binding of mutant huntingtin to calmodulin; AlphaScreen His-mHTT/GST-CaM binding, luminescence; inhibition, % at 15 µM; AID 1671202; actives 3.6% (n = 190,000);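 also: 0% = both proteins with DMSO and 100% = one protein alone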
* = called active by the depositor; . = not tested or not shown. Rule as the data show it: active = inhibition above about 50%; inactive = the rest.

SMILES | Pf apPOL inh | mHTT CaM bind
O=[N+]([O-])c1cccc(Nc2nc(-c3ccncc3)cs2)c1 | 0 | 2
C[C@H](c1ccccc1)N1C[C@@H](COCc2ccccc2)Oc2cc(N3CC[C@@H](O)C3)ccc2S1(=O)=O | -7 | 44
CSc1ccccc1NC=C(C#N)C#N | -4 | .
CCCN1CCN(c2ncc3c(n2)CCN(Cc2ccc(N(C)C)cc2)C3)CC1 | -4 | 53*
N#CC1=C(N)Oc2cc(N)ccc2C1c1ccc(Cl)c(Cl)c1 (stereo unspecified) | -12 | 75*
O=C(Nc1ccc2c(c1)OCO2)N(CCc1cccs1)Cc1cccnc1 | -8 | -8
COc1ccc(-c2nc3cc(C)ccc3o2)cc1N | 6 | 34
COc1cccc(C2CC(=O)C3=C(C2)Nc2ccccc2NC3c2ccc(C)s2)c1 (stereo unspecified) | -6 | 28
CCN(C)Cc1nc2scc(-c3cc(C)ccc3C)c2c(=O)[nH]1 | -5 | 7
Cc1ccccc1CC(=O)N1CCc2cn(C)c3cccc(c23)C1 | -2 | 42
Cc1c(C)c2cc3c(-c4ccc(F)cc4)coc3cc2oc1=O | -3 | 1
COc1ccc(NC(=O)CN(c2ccccc2F)S(C)(=O)=O)cc1OC | -2 | 4
OCCNc1nc(N2CCCCC2)nc(N2CCCCC2)n1 | . | -13
O=C(Nc1ccc(Br)cc1)c1nc[nH]c1C(=O)O | -3 | 80*
CC1=NN(C(=O)c2cccc([N+](=O)[O-])c2)C(O)(c2ccc(Cl)cc2)C1 (stereo unspecified) | 1 | 59*
CCOc1ccccc1OCCNCCO | -6 | -5
CCn1cc2c3c(cccc31)CN(C(=O)COc1ccc(F)cc1)CC2 | -6 | 74*
O=C(c1ccc(Cl)c(Cl)c1)N1CCN(c2ccc(F)cc2[N+](=O)[O-])CC1 | -19 | 53*
O=C(N1CCC(c2ccsc2)CC1)C12CC3CC(CC(C3)C1)C2 | 2 | 18
CN1CCN(C(=O)c2cc(F)c(F)cc2Cl)CC1 | -5 | -2
N#Cc1ccc(C(=O)Nc2cc(F)c3nc(N4CCOCC4)ccc3c2)cc1 | 1 | 2
Cc1nc2c(C(=O)NCc3ccccc3)cnn2c(C)c1Cc1cccc(Cl)c1 | -1 | 38
Cc1ccccc1NC1=C(N)C(=O)c2ccccc2C1=O | -8 | 59*
CCC[C@H]1[C@@H](OC(=O)N2CCOCC2)CC[C@@]23CCCN2C(=O)CCC[C@@H]13 | -4 | -12
OC[C@@H]1[C@@H](c2ccccc2)C(c2ccc(F)cc2)=NN1c1ccccc1 | -6 | 67*
SMILES | Pf apPOL inh | mHTT CaM bind
Cn1c(-c2ccc(S(=O)(=O)O)o2)nc2ccccc21 | 2 | -3
CCCCC1=NN(C(=O)c2cccc(Cl)c2)C(O)(C(F)(F)F)C1 (stereo unspecified) | 57* | -9
CCn1c(-c2ccc(OC)c(F)c2)csc1=Nc1ccccc1 | -3 | 72*
COCc1nn(CC2CC2)c2c1CN(C(=O)c1ccc(C)s1)CC2 | -2 | 6
N#CC1=C(N)Oc2n[nH]c(-c3cccs3)c2C1c1cccc(O)c1 (stereo unspecified) | -8 | 5
Fc1ccc(CN2CCN(c3ncccn3)CC2)c(F)c1 | -4 | -6
O=C(c1ccccc1Cl)N1CCCN(C2CCN(Cc3ccc(F)cc3)C2=O)CC1 (stereo unspecified) | -4 | 57*
Ic1ccc2c(c1)C1C=CCC1C(c1ccncc1)N2 (stereo unspecified) | 6 | 95*
CSc1ccc(S(=O)(=O)Nc2ccccc2C(=O)NCc2ccccc2)cc1 | -9 | -9
c1ccc(CNCCN2CCNCC2)nc1 | -2 | 100*
COc1cccc(C=C2Oc3c(ccc4c3CN(Cc3ccco3)CO4)C2=O)c1 | -32 | 20
COc1ccc(N2C(=O)C3CCCN3C2c2cccc(C)c2)cc1Cl (stereo unspecified) | -5 | 1
CCCC(=O)N1CCC(CCOc2ccccc2)CC1 | -3 | 14
CCOc1ccccc1NC(=O)N1CC2CCCN2c2ccccc21 (stereo unspecified) | 1 | 80*
CC(C)N(Cc1ccccc1)c1ncnc(N)c1[N+](=O)[O-] | 0 | 8
CCN1c2ccc(C)cc2C(=O)NC12CCN(C(=O)Cc1ccccc1)CC2 | 0 | 9
O=C1Nc2ccc(Br)cc2/C1=C/c1cccs1 | 1 | 58*
COc1ccc(C2=CC(c3cccc(Br)c3)n3nc(CCCO)nc3N2)cc1OC (stereo unspecified) | -6 | 53*
CC(C)(C)N=C1Nc2ccccc2NC12CCCN(C(=O)Cc1cccnc1)C2 (stereo unspecified) | 1 | 5
